# In the supplement of paper PMC6555819:
# Legend:
# Assay in all cases: PBM binding z-score (relative to random genomic background probes); higher = stronger binding; sequences stand for … in GC…GCGATTGACAGCGTAGAATGAAGG
# [1] = tested on: PPARg:RXRa DBDmut IVT, anti-RXR (DBD mutation: RXRa K156A/R161A, NR concentration 270 nM, RXRa partner concentration 90 nM)
# Procedure, shortened: (§1)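 The probes on custom Agilent 4×180K protein-binding microarrays were double-stranded, with 34-nt variable regions bearing direct-repeat seeds, single-nucleotide variants, half-site ablations and random human genomic background sequences. Incubation lasted 1 h with ligand-free nuclear receptor dimers in PBS pH 7.4, 2% milk, 0.02% Triton X-100, 1 mM DTT, 0.2 mg/mL BSA and 0.4 mg/ml salmon testes DNA. Antibodies against each partner (one per run) detected bound dimers, and fluorescence scans were regression-normalized. Binding z-scores take the random background probes as reference.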
# [2] = tested on: PPARg:RXRa IVT, anti-PPARg (NR concentration 270 nM, RXRa partner concentration 90 nM)
# Procedure, shortened: as §1
# [3] = tested on: PPARg DBDmut:RXRa IVT, anti-PPARg (DBD mutation: PPARg1 K132A/R137A, NR concentration 270 nM, RXRa partner concentration 90 nM)
# Procedure, shortened: as §1
# [4] = tested on: PPARg DBDmut IVT, anti-PPARg (DBD mutation: PPARg1 K132A/R137A, NR concentration 270 nM)
# Procedure, shortened: as §1
# [5] = tested on: PPARg homodimer (NR concentration 180 nM)
# Procedure, shortened: as §1
# [6] = tested on: PXR:RXRa (NR concentration 270 nM, RXRa partner concentration 90 nM)
# Procedure, shortened: as §1
# [7] = tested on: PXR homodimer (NR concentration 270 nM)
# Procedure, shortened: as §1
# [8] = tested on: RARa:RXR (NR concentration 270 nM, RXRa partner concentration 90 nM)
# Procedure, shortened: as §1
# [9] = tested on: RARa homodimer (NR concentration 270 nM)
# Procedure, shortened: as §1
# [10] = tested on: RARb:RXRa (NR concentration 270 nM, RXRa partner concentration 90 nM)
# Procedure, shortened: as §1
# [11] = tested on: RARb homodimer (NR concentration 270 nM)
# Procedure, shortened: as §1
# [12] = tested on: RARg:RXRa (NR concentration 270 nM, RXRa partner concentration 90 nM)
# Procedure, shortened: as §1
# [13] = tested on: RARg homodimer (NR concentration 270 nM)
# Procedure, shortened: as §1
# [14] = tested on: RXRa DBDmut IVT, anti-RXR (DBD mutation: RXRa K156A/R161A, NR concentration 90 nM)
# Procedure, shortened: as §1
# [15] = tested on: RXRa homodimer (NR concentration 180 nM)
# Procedure, shortened: as §1
# [16] = tested on: THRa:RXRa (NR concentration 90 nM, RXRa partner concentration 90 nM)
# Procedure, shortened: as §1
# [17] = tested on: THRa homodimer (NR concentration 90 nM)
# Procedure, shortened: as §1
# [18] = tested on: VDR homodimer (NR concentration 270 nM)
# Procedure, shortened: as §1
Sequence,PBM binding z-score [1],PBM binding z-score [2],PBM binding z-score [3],PBM binding z-score [4],PBM binding z-score [5],PBM binding z-score [6],PBM binding z-score [7],PBM binding z-score [8],PBM binding z-score [9],PBM binding z-score [10],PBM binding z-score [11],PBM binding z-score [12],PBM binding z-score [13],PBM binding z-score [14],PBM binding z-score [15],PBM binding z-score [16],PBM binding z-score [17],PBM binding z-score [18]
CTACCAAGGTAAACAAGGTCGTTGATTACTATTC,1.19,0.986,-0.194,0.206,0.169,2.25,1.6,1.75,0.382,0.851,1.18,0.545,0.535,1.34,1.06,3.2,1.5,2.04
CCTACTTGGTCAAGGTCACACACGCTATAGGTAC,2.5,3.56,0.858,1.02,3.34,4.31,1.72,4.29,2.21,4.18,4.57,4.56,4.86,2.17,4.71,4.06,4.41,3.28
CCTATTAGTTGACTATAAGGGCAACCGAAGCTCG,0.032,0.399,0.358,0.398,0.891,0.229,0.676,0.501,1.22,1.25,1.42,1.15,0.934,0.543,0.351,1.79,0.969,0.425
CCTAATTGGTCAGGAGGTCACACACCGGATATGA,1.64,3.67,0.824,0.695,3.7,4.19,1.4,4.5,2.15,3.87,4.46,4.97,4.47,1.33,4.88,3.69,2.45,2.62
TCATATAGGTAAAGGTGATAGTCGAACGATATGA,3.45,3.38,1.17,1.36,0.694,0.398,0.262,0.569,0.68,1.09,0.45,0.866,0.944,0.699,1.19,0.353,-0.589,-0.591
ATCTCTAGGTAAAAGTTCAGTGCATCCCGAGGAT,1.88,3.85,0.957,1.05,1.6,2.28,2.08,1.69,1.4,2.36,2.59,1.85,1.81,0.951,1.49,1.43,0.48,2.21
CCTGCTGGGCCAAAAAGGTCATTGATGCCGATAA,0.633,1.32,-0.602,-0.914,3.24,4.99,3.34,5.41,0.138,3.89,4.32,4.6,4.17,0.818,4.91,3.12,0.279,2.58
AGAACGAGGTCAATGAGTTGATAGCACGGGTGGC,5.59,5.76,1.71,0.861,3.64,5.72,8.63,5.14,0.929,4.89,3.94,5.78,5.81,4.11,6.03,3.94,2.08,5.27
CCGACTGGGGCAAGGTTACCATAACGCACAGCCA,3.29,3.67,-0.449,-0.891,0.674,0.267,-0.266,0.99,0.394,1.75,1.33,1.31,1.39,-0.473,1.34,1.33,0.342,-0.0373
CCTTACGGGTCACTGACAGATTATAGCATTTGGA,3.42,3.85,0.84,0.266,2.31,3.04,0.241,4.3,1.11,3.93,3.01,4.96,4.43,2.1,4.89,2.38,0.495,0.842
TCTACTAGGTCAGTTGGTCAGCTAACGAGCTGCC,6.44,6.43,1.78,0.835,1.78,0.537,-0.418,0.904,0.501,3.46,2.91,2.74,3.58,1.19,1.24,1.28,0.622,0.162
AGAACGAGGGCTCGCTGAGTTGATAGCAGAGTAG,-0.0756,-0.495,-1.3,-0.699,-0.792,-0.724,-0.639,-0.678,-1.21,-0.365,-1.22,-0.312,-0.258,-0.292,-0.132,-0.509,-0.958,-0.176
ACTAGCAGGCTAAGGGTCACTCAAGATTAGTCCG,0.414,3.12,0.0604,-0.126,1.94,3.45,-0.319,4.56,0.291,3.47,3.89,3.88,3.65,0.904,4.18,2.6,-0.003,1.01
ATACCAAGGTGATCGTGAGATCGTTGATACTAAC,0.453,1.18,0.758,0.465,0.145,-0.151,-0.339,0.227,0.462,0.492,0.108,0.309,0.133,0.00637,0.0742,0.704,0.421,0.0841
